Source: PubChem BioAssay
Inconclusive results are not listed. Activity calls are given as the source filed them.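 The calls were made as follows, unless noted: active = compounds killing one labelled cell type while sparing the other, by normalised counts and ratio limits, not self-fluorescent; inactive = the rest.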

Assays:
[1] = differential killing of epithelial or mesenchymal cells, primary screen, imaging, PC-3E GFP, TEM4-18 mCherry, co-culture (AID 1345086); conditions: imaging cell counts, at 1 µM; for red/green cell ratio (normalised): actives lie on both sides, counts scaled to control wells, 1 = unselective;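 as to all read-outs here: cells exposed to compound for 72 h before imaging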;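 as to red/green cell ratio (normalised): normalised mesenchymal count divided by normalised epithelial count so high means epithelial killing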
[2] = viability loss in pontine glioma line – cell-based, SU-DIPG-XXV, MIPE5.0, CellTiter-Glo, qHTS, dose response (AID 1347065; cut-off not given, nearly all actives have AC50 up to about 26 µM;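 also: cells exposed to compound for 48 hours before ATP readout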); conditions: CellTiter-Glo ATP luminescence
[3] = JHH-DIPG-1 glioma cell viability, MIPE5.0 library, CellTiter-Glo luminescence, qHTS (AID 1347067; cut-off not given, nearly all actives have AC50 up to about 26 µM;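 also: cells exposed to compound for 48 hours before readout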); conditions: JHH-DIPG-1 glioma viability, CellTiter-Glo ATP luminescence
[4] = target: NAD(+) hydrolase SARM1 (Homo sapiens) (UniProt Q6SZW1); assay: SARM1 TIR NADase inhibitors, cell lysate, NAD-Glo luminescence (AID 1508614;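 active = compound whose remaining NAD level is above about 45 nM, limit read from the data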;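 also: higher remaining NAD means stronger inhibition of SARM1 NADase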); conditions: SAM-TIR HEK293T lysate NADase, at 1 µM, stronger effect = higher value
Sequence of NAD(+) hydrolase SARM1 (Homo sapiens) (Q6SZW1 whole entry, looked up): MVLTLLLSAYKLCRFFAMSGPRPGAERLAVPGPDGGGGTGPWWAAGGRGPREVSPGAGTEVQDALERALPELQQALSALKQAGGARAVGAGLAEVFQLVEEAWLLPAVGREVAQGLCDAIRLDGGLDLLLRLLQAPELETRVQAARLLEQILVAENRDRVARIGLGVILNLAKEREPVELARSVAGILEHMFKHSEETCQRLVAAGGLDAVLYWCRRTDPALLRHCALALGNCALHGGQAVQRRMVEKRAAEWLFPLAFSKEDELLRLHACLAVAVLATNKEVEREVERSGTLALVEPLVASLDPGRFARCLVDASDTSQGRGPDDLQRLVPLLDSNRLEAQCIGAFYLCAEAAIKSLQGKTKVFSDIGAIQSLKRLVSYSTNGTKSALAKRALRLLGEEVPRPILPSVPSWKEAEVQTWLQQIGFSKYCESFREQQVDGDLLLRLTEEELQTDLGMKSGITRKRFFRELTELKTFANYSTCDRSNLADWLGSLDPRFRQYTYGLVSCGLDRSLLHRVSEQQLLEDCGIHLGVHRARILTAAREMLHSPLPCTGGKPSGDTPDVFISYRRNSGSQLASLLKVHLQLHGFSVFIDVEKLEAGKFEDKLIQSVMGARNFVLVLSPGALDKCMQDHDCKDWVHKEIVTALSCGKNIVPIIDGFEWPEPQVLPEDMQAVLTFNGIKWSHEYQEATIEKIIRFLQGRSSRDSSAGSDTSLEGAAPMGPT

[5] = sensitizers of A549 cells to miR-34 induction, primary screen, imaging, A549 dox-inducible miR-34, nuclei and caspase counts (AID 1347080;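 active = compounds whose cell count with miR-34 switched on is under 0.7 times the count with it off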); conditions: A549 miR-34 inducible, Hoechst nuclei count, 48 h
[6] = measured here: epithelial PC-3E GFP cell survival
[7] = measured here: mesenchymal TEM4-18 mCherry cell survival
[8] = stronger effect = lower value, cell number ratio, induced over uninduced
[9] = measured here: relative caspase fold change +Dox/-Dox
[10] = measured here: total cells with miR-34 induction, stronger effect = lower value
[11] = measured here: total cells without miR-34 induction

Row | SMILES | red/green cell ratio (normalised) [1] | normalised cell number [1, 6] | normalised cell number [1, 7] | outcome [2] | outcome [3] | remaining NAD [4] | fold change [5, 8] | fold change [5, 9] | cell count [5, 10] | cell count [5, 11]
1 | Clc1ccc(CCC(Cn2ccnc2)Sc2c(Cl)cccc2Cl)cc1 (stereo unspecified) | 0.84 (inactive) | 1.26 | 1.06 | inactive | inactive | 10 nM (inactive) | – | – | – | –
2 | O=C1SCN(Cc2ccccc2)CN1Cc1ccccc1 | 0.9 (inactive) | 0.96 | 0.86 | – | – | – | 0.983 (inactive) | 0.637 | 8570 | 8710
3 | COc1c(O)cc2c(c1O)[C@H]1O[C@H](CO)[C@@H](O)[C@H](O)[C@@H]1OC2=O | 0.9 (inactive) | 1.23 | 1.11 | – | – | – | 0.894 (inactive) | 0.886 | 8900 | 9950
4 | Nc1nc(NC2CC2)c2ncn(C3C=C[C@@H](CO)C3)c2n1 (stereo partly specified) | 1.14 (inactive) | 1.1 | 1.26 | – | – | – | 0.995 (inactive) | 0.706 | 8880 | 8920
5 | O=c1[nH]c(=O)n([C@H]2C[C@H](O)C(CO)O2)cc1I (stereo partly specified) | 0.98 (inactive) | 1.09 | 1.07 | – | – | – | 1.01 (inactive) | 0.724 | 7950 | 7880
6 | CC(=O)OC1CC2CCC1(C)C2(C)C (stereo unspecified) | 1.03 (inactive) | 0.91 | 0.94 | – | – | – | 0.913 (inactive) | 0.766 | 8690 | 9520
7 | NCCCC(N)C(=O)O (stereo unspecified) | 1.03 (inactive) | 0.99 | 1.02 | – | – | – | 0.906 (inactive) | 0.95 | 8560 | 9450
8 | C[C@]12CCC(=O)C=C1[C@@H]1C[C@@H]1C1C2CC[C@@]2(C)C1[C@@H]1C[C@@H]1[C@@]21CCC(=O)O1 (stereo partly specified) | 0.65 (inactive) | 1.4 | 0.91 | – | – | – | 1.02 (inactive) | 0.868 | 7990 | 7840
9 | CCN(CC)C(=O)C1(c2ccccc2)CC1CN (stereo unspecified) | 0.9 (inactive) | 1.08 | 0.98 | – | – | – | 0.92 (inactive) | 0.893 | 8180 | 8890
10 | N[C@@H](CO)c1ccccc1 | 0.91 (inactive) | 0.97 | 0.88 | – | – | – | 0.995 (inactive) | 0.434 | 5440 | 5460
11 | COc1cc(O)cc(C(=O)c2ccccc2)c1S(=O)(=O)O | 1 (inactive) | 1.17 | 1.18 | – | – | – | 0.973 (inactive) | 0.886 | 9730 | 10000
12 | CCC(=O)OCC(=O)[C@@]1(OC(=O)CC)[C@H](C)CC2C3C([C@@H](O)C[C@@]21C)[C@@]1(C)C=CC(=O)C=C1C[C@H]3Cl (stereo partly specified) | 1.28 (inactive) | 0.98 | 1.25 | – | – | – | 0.884 (inactive) | 0.881 | 5210 | 5890
13 | C#C[C@]1(O)CCC2C3CCc4cc(OC5CCCC5)ccc4C3CC[C@@]21C (stereo partly specified) | 0.98 (inactive) | 1.02 | 1 | – | – | – | 0.818 (inactive) | 0.977 | 4740 | 5800
14 | CSCC[C@H](NC(=O)[C@H](Cc1c[nH]c2ccccc12)NC(=O)[C@H](C)NC(=O)OC(C)(C)C)C(=O)N[C@@H](CC(=O)O)C(=O)N[C@@H](Cc1ccccc1)C(N)=O | 0.98 (inactive) | 1.15 | 1.13 | – | – | – | 0.979 (inactive) | 0.82 | 9410 | 9610
15 | CC(=O)Oc1cc2c(s1)CCN([C@H](C(=O)C1CC1)c1ccccc1F)C2 | 1.12 (inactive) | 0.87 | 0.98 | – | – | – | 0.848 (inactive) | 0.716 | 7480 | 8810
16 | CC(=O)[C@H]1CCC2C3CC=C4C[C@@H](OC(=O)CCC(=O)O)CC[C@]4(C)C3CC[C@@]21C (stereo partly specified) | 0.87 (inactive) | 1.07 | 0.93 | – | – | – | 0.903 (inactive) | 0.914 | 8450 | 9360
17 | O=C(O)c1ccccc1-c1c2cc(I)c(=O)c(I)c-2oc2c(I)c(O)c(I)cc12 | 0.52 (inactive) | 0.98 | 0.5 | – | – | – | 0.927 (inactive) | 0.976 | 9160 | 9880
18 | CCC(=O)Oc1ccc2c(c1)CCC1C2CC[C@@]2(C)C1CC[C@@H]2OC(=O)CC (stereo partly specified) | 1.36 (inactive) | 0.8 | 1.09 | – | – | – | 0.968 (inactive) | 0.855 | 8160 | 8430
19 | CC(C)C/C=C/C=C\C(=O)N[C@@H](CC(N)=O)C(=O)N[C@@H]1C(=O)N[C@H](c2ccc(O)cc2)C(=O)N[C@H](CCCN)C(=O)N[C@H]([C@H](C)O)C(=O)N[C@@H](c2ccc(O)cc2)C(=O)N[C@H](c2ccc(O)cc2)C(=O)N[C@@H]([C@H](C)O)C(=O)N[C@@H](Cc2ccccc2)C(=O)N[C@H](CCCN)C(=O)N[C@@H](c2ccc(O[C@@H]3O[C@H](CO)[C@H](O)[C@@H](O)[C@@H]3O[C@@H]3O[C@H](CO)[C@@H](O)[C@H](O)[C@H]3O)cc2)C(=O)NC(C(C)O)C(=O)N[C@@H](c2ccc(O)cc2)C(=O)NCC(=O)N[C@@H](CC(C)C)C(=O)N[C@H](C)C(=O)N[C@@H](c2ccc(O)c(Cl)c2)C(=O)O[C@@H]1C(N)=O (stereo partly specified) | 0.89 (inactive) | 1.04 | 0.93 | – | – | – | 0.899 (inactive) | 0.946 | 8820 | 9820
20 | Cc1cc(=O)c(C(=O)N[C@@H](C(=O)N[C@@H]2C(=O)N3C(C(=O)O)=C(CSc4nnnn4C)CSC23)c2ccc(O)cc2)c[nH]1 (stereo partly specified) | 0.9 (inactive) | 1.24 | 1.12 | – | – | – | 0.93 (inactive) | 0.887 | 8940 | 9610
21 | C=C(C)C1CC=C(C)CC1 (stereo unspecified) | 0.93 (inactive) | 1.03 | 0.96 | – | – | – | 0.884 (inactive) | 1.07 | 8150 | 9220
